# Source: publication PMC7862700, “An all-to-all approach to the identification of sequence-specific readers for epigenetic DNA modifications on cytosine”
# Columns and labels:
# Experiment in all cases: DAPPL (digital affinity profiling via proximity ligation, sequencing); 10 mM Tris-HCl pH 7.5, 50 mM NaCl, 1 mM DTT, 4% glycerol, room temperature, 30 min; GST-TFs on glutathione beads, 16-mer random dsDNA library, 0.1% formaldehyde crosslink after washing; high values mean tight binding
# Conditions in all cases: protein: recombinant; tags: N-terminal GST; dsDNA, one strand shown
# [1] = biological target: T1, FLI1 (Homo sapiens, UniProt Q01543 1-452)
# T1 sequence: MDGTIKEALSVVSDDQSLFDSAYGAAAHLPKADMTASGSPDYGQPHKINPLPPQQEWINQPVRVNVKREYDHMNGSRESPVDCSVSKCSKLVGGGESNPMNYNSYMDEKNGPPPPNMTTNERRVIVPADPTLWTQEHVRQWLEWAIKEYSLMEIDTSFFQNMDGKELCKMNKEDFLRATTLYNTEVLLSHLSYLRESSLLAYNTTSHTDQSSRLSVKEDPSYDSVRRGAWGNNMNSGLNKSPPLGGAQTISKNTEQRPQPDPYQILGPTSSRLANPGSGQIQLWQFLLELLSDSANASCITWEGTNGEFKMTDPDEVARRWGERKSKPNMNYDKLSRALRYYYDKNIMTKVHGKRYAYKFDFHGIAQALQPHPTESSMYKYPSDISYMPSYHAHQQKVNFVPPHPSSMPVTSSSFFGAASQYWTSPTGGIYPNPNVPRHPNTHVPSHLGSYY
# Procedure, shortened: (§1)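 The binding signal reported is, for every hexamer, its read frequency for a factor over its read frequency for the tag-only sample. Reads came from pools of yeast-expressed, GST-fused human transcription factors on glutathione beads, barcoded with DNA and mixed with that sample, which were incubated with 200 nmole of a random double-stranded 16-mer DNA library in Tris/NaCl/DTT/glycerol buffer at room temperature for 30 min. After washing, the pools were crosslinked with 0.1% formaldehyde, proximity-ligated with BsaI/T4 ligase for 1 h at 37 °C, PCR-amplified and sequenced on an Illumina NextSeq500.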
# [2] = biological target: T2, ELK1 (Homo sapiens, UniProt P19419 1-428)
# T2 sequence: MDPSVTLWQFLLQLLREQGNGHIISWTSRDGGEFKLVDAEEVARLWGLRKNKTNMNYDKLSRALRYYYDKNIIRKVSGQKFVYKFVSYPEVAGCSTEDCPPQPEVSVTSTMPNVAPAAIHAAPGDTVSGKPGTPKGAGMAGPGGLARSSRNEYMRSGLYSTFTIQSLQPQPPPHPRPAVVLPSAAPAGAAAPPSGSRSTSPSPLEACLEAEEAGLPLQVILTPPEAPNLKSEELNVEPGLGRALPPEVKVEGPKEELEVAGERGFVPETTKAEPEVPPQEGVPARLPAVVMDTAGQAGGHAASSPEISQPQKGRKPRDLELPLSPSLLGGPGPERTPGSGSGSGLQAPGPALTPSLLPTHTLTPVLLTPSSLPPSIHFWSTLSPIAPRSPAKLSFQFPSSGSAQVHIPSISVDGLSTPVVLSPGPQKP
# Procedure, shortened: as §1
# [3] = biological target: T3, GABPA (Homo sapiens, UniProt Q06546 1-454)
# T3 sequence: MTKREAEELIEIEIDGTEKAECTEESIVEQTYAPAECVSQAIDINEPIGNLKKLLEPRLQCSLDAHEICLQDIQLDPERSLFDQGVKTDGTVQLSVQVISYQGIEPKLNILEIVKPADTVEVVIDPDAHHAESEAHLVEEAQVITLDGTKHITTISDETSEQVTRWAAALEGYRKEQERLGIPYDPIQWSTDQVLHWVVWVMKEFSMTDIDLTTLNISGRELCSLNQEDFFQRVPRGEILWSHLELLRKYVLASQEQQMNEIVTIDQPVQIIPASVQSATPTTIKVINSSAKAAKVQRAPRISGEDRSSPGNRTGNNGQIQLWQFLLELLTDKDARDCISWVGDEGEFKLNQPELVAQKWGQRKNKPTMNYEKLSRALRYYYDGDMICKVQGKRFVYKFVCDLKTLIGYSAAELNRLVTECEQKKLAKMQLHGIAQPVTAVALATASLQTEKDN
# Procedure, shortened: as §1
# [4] = biological target: T4, ERG (Homo sapiens, UniProt P11308 1-479)
# T4 sequence: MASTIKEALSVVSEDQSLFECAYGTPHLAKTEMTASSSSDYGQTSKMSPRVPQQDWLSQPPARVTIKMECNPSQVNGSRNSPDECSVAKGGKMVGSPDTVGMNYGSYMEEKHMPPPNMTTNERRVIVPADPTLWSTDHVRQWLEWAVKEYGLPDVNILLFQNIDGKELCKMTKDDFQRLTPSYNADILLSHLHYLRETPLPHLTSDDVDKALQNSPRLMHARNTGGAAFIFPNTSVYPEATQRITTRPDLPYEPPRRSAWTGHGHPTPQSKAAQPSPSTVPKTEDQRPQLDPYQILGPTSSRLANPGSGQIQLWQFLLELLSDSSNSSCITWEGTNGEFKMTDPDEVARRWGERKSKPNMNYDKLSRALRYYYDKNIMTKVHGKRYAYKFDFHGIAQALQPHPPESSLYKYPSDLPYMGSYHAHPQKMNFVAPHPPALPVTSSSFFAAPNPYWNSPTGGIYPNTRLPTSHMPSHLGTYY
# Procedure, shortened: as §1
# [5] = biological target: ELF1 (Homo sapiens, UniProt P32519 1-619)
# Sequence of ELF1 (P32519 whole entry): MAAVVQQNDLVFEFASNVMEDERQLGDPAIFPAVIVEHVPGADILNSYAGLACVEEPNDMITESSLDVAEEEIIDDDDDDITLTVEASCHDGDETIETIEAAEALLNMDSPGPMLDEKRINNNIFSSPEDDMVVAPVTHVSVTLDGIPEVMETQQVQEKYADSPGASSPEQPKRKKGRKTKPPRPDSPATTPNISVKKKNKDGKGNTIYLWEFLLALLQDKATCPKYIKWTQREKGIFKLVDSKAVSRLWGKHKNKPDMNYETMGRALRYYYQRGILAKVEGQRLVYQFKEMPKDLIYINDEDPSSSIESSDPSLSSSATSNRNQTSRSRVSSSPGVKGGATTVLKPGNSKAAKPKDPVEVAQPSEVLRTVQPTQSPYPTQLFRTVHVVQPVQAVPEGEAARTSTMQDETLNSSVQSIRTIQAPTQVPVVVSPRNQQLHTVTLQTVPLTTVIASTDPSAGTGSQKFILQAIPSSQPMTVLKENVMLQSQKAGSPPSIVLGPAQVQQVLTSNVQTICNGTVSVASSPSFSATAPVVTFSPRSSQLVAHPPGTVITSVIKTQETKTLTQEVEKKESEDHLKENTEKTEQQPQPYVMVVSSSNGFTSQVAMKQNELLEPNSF
# Procedure, shortened: as §1
# [6] = biological target: T5, EHF (Homo sapiens, UniProt Q9NZC4 1-300)
# T5 sequence: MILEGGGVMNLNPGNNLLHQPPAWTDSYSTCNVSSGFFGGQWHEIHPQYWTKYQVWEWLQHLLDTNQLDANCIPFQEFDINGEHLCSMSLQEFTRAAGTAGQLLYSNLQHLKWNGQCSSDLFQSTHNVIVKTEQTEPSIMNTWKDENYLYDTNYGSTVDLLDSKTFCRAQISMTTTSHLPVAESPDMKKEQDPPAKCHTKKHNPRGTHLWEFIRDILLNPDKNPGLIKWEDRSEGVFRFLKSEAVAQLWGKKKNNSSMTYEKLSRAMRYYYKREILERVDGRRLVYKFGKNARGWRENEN
# Procedure, shortened: as §1
# [7] = biological target: SPI1 (Homo sapiens, UniProt P17947 1-270)
# Procedure, shortened: as §1
# [8] = biological target: SPIB (Homo sapiens, UniProt Q01892 1-262)
# Sequence of SPIB (Q01892 whole entry): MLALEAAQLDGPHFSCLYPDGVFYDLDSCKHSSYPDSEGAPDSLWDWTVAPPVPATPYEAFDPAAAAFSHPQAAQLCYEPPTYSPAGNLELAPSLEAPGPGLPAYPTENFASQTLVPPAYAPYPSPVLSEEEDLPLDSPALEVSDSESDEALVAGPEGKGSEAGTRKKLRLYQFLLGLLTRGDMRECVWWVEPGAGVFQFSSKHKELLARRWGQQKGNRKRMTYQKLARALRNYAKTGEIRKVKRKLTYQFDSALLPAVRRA
# Procedure, shortened: as §1
# [9] = biological target: T6, ELK3 (Homo sapiens, UniProt P41970 1-407)
# T6 sequence: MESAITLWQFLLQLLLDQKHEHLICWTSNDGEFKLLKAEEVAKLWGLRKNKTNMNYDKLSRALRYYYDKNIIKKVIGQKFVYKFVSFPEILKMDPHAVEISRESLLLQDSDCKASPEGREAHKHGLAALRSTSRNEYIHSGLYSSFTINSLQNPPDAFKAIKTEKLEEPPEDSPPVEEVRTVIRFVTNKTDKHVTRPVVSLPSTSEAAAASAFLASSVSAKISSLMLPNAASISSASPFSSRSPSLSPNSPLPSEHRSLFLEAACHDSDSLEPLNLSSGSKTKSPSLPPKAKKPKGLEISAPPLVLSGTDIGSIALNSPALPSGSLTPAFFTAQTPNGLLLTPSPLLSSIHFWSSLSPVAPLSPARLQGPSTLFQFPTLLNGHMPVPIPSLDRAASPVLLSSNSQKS
# Procedure, shortened: as §1
sequence,measurement,setting,value
TACAGA,binding signal,[1],"1.08 fold enrichment (6-mer frequency, TF over GST control)"
same,binding signal,[2],"1.14 fold enrichment (6-mer frequency, TF over GST control)"
same,binding signal,[3],"1.25 fold enrichment (6-mer frequency, TF over GST control)"
same,binding signal,[4],"1.11 fold enrichment (6-mer frequency, TF over GST control)"
same,binding signal,[5],"1.14 fold enrichment (6-mer frequency, TF over GST control)"
same,binding signal,[6],"1.11 fold enrichment (6-mer frequency, TF over GST control)"
same,binding signal,[7],"1.13 fold enrichment (6-mer frequency, TF over GST control)"
same,binding signal,[8],"1.16 fold enrichment (6-mer frequency, TF over GST control)"
same,binding signal,[9],"1.06 fold enrichment (6-mer frequency, TF over GST control)"
TTTTGT,binding signal,[1],"1.35 fold enrichment (6-mer frequency, TF over GST control)"
same,binding signal,[2],"1.18 fold enrichment (6-mer frequency, TF over GST control)"
same,binding signal,[3],"1.36 fold enrichment (6-mer frequency, TF over GST control)"
same,binding signal,[4],"1.39 fold enrichment (6-mer frequency, TF over GST control)"
same,binding signal,[5],"1.33 fold enrichment (6-mer frequency, TF over GST control)"
same,binding signal,[6],"1.33 fold enrichment (6-mer frequency, TF over GST control)"
same,binding signal,[7],"1.43 fold enrichment (6-mer frequency, TF over GST control)"
same,binding signal,[8],"1.37 fold enrichment (6-mer frequency, TF over GST control)"
same,binding signal,[9],"1.27 fold enrichment (6-mer frequency, TF over GST control)"
CTTTTC,binding signal,[1],"1.44 fold enrichment (6-mer frequency, TF over GST control)"
same,binding signal,[2],"1.51 fold enrichment (6-mer frequency, TF over GST control)"
same,binding signal,[3],"1.34 fold enrichment (6-mer frequency, TF over GST control)"
same,binding signal,[4],"1.43 fold enrichment (6-mer frequency, TF over GST control)"
same,binding signal,[5],"1.38 fold enrichment (6-mer frequency, TF over GST control)"
same,binding signal,[6],"1.39 fold enrichment (6-mer frequency, TF over GST control)"
same,binding signal,[7],"1.65 fold enrichment (6-mer frequency, TF over GST control)"
same,binding signal,[8],"1.53 fold enrichment (6-mer frequency, TF over GST control)"
same,binding signal,[9],"1.23 fold enrichment (6-mer frequency, TF over GST control)"
GCTCAA,binding signal,[1],"1.05 fold enrichment (6-mer frequency, TF over GST control)"
same,binding signal,[2],"1.1 fold enrichment (6-mer frequency, TF over GST control)"
same,binding signal,[3],"1.05 fold enrichment (6-mer frequency, TF over GST control)"
same,binding signal,[4],"1.15 fold enrichment (6-mer frequency, TF over GST control)"
same,binding signal,[5],"1.09 fold enrichment (6-mer frequency, TF over GST control)"
same,binding signal,[6],"1.13 fold enrichment (6-mer frequency, TF over GST control)"
same,binding signal,[7],"1.09 fold enrichment (6-mer frequency, TF over GST control)"
same,binding signal,[8],"1.1 fold enrichment (6-mer frequency, TF over GST control)"
same,binding signal,[9],"1.01 fold enrichment (6-mer frequency, TF over GST control)"
TCTTCC,binding signal,[1],"2.61 fold enrichment (6-mer frequency, TF over GST control)"
same,binding signal,[2],"2.52 fold enrichment (6-mer frequency, TF over GST control)"
same,binding signal,[3],"2.39 fold enrichment (6-mer frequency, TF over GST control)"
same,binding signal,[4],"2.86 fold enrichment (6-mer frequency, TF over GST control)"
same,binding signal,[5],"2.65 fold enrichment (6-mer frequency, TF over GST control)"
same,binding signal,[6],"2.76 fold enrichment (6-mer frequency, TF over GST control)"
same,binding signal,[7],"2.46 fold enrichment (6-mer frequency, TF over GST control)"
same,binding signal,[8],"2.75 fold enrichment (6-mer frequency, TF over GST control)"
same,binding signal,[9],"2.79 fold enrichment (6-mer frequency, TF over GST control)"
TAATTG,binding signal,[1],"1.38 fold enrichment (6-mer frequency, TF over GST control)"
same,binding signal,[2],"1.43 fold enrichment (6-mer frequency, TF over GST control)"
same,binding signal,[3],"1.38 fold enrichment (6-mer frequency, TF over GST control)"
same,binding signal,[4],"1.27 fold enrichment (6-mer frequency, TF over GST control)"
same,binding signal,[5],"1.3 fold enrichment (6-mer frequency, TF over GST control)"
same,binding signal,[6],"1.37 fold enrichment (6-mer frequency, TF over GST control)"
same,binding signal,[7],"1.47 fold enrichment (6-mer frequency, TF over GST control)"
same,binding signal,[8],"1.37 fold enrichment (6-mer frequency, TF over GST control)"
same,binding signal,[9],"1.5 fold enrichment (6-mer frequency, TF over GST control)"
CTCCTC,binding signal,[1],"1.36 fold enrichment (6-mer frequency, TF over GST control)"
same,binding signal,[2],"1.38 fold enrichment (6-mer frequency, TF over GST control)"
same,binding signal,[3],"1.39 fold enrichment (6-mer frequency, TF over GST control)"
same,binding signal,[4],"1.26 fold enrichment (6-mer frequency, TF over GST control)"
same,binding signal,[5],"1.32 fold enrichment (6-mer frequency, TF over GST control)"
same,binding signal,[6],"1.54 fold enrichment (6-mer frequency, TF over GST control)"
same,binding signal,[7],"1.39 fold enrichment (6-mer frequency, TF over GST control)"
same,binding signal,[8],"1.4 fold enrichment (6-mer frequency, TF over GST control)"
same,binding signal,[9],"1.31 fold enrichment (6-mer frequency, TF over GST control)"
